Whole data set: some 39,000 sequences, median “fluorescence intensity (a.u.)” near 4,300, cut for the highest 2% near 39,000. The sample holds the highest values, similar sequences and a random draw of the others, so the mix is not that of the screen.
biological target: T1, OsSMF1 (Oryza sativa, UniProt Q6ZLB0 1-436); assay: protein-binding microarray (RPBM); PBS, 2% BSA, 51.3 ng/ul salmon testes DNA, 50 uM zinc acetate, 200 nM TF, 25 C, 1 h; high values mean tight binding; details: protein: recombinant; tags: N-terminal polyhistidine and DsRed monomer fusion (pET32a); chain copies: 2; label: CyDye5-dUTP incorporated in the synthesized complementary strand; 3' TTTTT single-stranded linker to array surface; dsDNA, one strand shown
T1 sequence: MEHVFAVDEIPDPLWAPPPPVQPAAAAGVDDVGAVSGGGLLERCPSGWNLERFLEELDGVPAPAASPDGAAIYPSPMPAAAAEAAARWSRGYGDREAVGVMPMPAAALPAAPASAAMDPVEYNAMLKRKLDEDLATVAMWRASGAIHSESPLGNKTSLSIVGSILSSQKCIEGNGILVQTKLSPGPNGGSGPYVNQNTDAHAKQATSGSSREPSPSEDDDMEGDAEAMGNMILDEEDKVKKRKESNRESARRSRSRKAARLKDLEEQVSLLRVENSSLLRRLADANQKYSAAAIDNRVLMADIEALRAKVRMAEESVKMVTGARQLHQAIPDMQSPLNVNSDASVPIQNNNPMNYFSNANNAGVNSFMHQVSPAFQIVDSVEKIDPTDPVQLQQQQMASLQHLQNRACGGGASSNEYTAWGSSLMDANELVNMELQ
In short: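 An Axon 4000B scanner gave the binding signal as per-feature fluorescence intensity in arbitrary units. This followed washing of a custom Agilent array that had been incubated for 1 h at 25 °C with 200 nM protein in PBS, 2% BSA, salmon testes DNA and 50 µM zinc acetate. The proteins were transcription factors fused at the N-terminus to polyhistidine and DsRed, expressed in E. coli BL21-CodonPlus and purified on Ni–NTA.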

Sequence	binding signal
TCCGCCGCCTCGGTCGGCTCACGCGTCCATGTCCATCCCGCGGAGTCACCTAGTGCAG	3600 fluorescence intensity (a.u.)
CCAAGCAAGCATACAGAGAGCAATAAAAGTATAAAACACACGGAGTCACCTAGTGCAG	4950 fluorescence intensity (a.u.)
GATTTCTTTCTGCCGTCATCTTCGAATATCCATGACTCGCCGGAGTCACCTAGTGCAG	3840 fluorescence intensity (a.u.)
ATCTTATGGAATCCTATGAAATTCATATGGAATGCCTAATCGGAGTCACCTAGTGCAG	65000 fluorescence intensity (a.u.)
CCGGCCCAACACCACTAACACGTTCAGCCCCAATCCCCAACGGAGTCACCTAGTGCAG	42400 fluorescence intensity (a.u.)
GAGGGGATGACGGTGGTCTCGGCAGCGGATGACGGCGGCGCGGAGTCACCTAGTGCAG	4490 fluorescence intensity (a.u.)
CGCTCCGTCAGCCACGTAGACGCTACGTCGGCCAAAACCGCGGAGTCACCTAGTGCAG	14900 fluorescence intensity (a.u.)
GCCGCTACAAACCGTGGGCAAGACGTGTCGCCATGGGAGCCGGAGTCACCTAGTGCAG	4560 fluorescence intensity (a.u.)
TACTAGTGTGGACATGTTCCCCTTTTCAGGAAGATGGCAGCGGAGTCACCTAGTGCAG	40300 fluorescence intensity (a.u.)
CAACAAGCGGGTGGCTGGAAGGTGTGTGTGTGAGAGAGAGCGGAGTCACCTAGTGCAG	3180 fluorescence intensity (a.u.)
CAGTTCCCAGCTGGACCTCCGACCTCCTACCTCCTCACCTCGGAGTCACCTAGTGCAG	3340 fluorescence intensity (a.u.)
AAGTAAATGTAGATAAGGCCGTGTAATAAAGGTTGCTAGTCGGAGTCACCTAGTGCAG	56800 fluorescence intensity (a.u.)
GTGTGCTCTTGCATACATACTTGGGCTTATCTAGCTGCGTCGGAGTCACCTAGTGCAG	5510 fluorescence intensity (a.u.)
TTCACACCCAGATAAATACAGCCTACTAGACCAATAGCCACGGAGTCACCTAGTGCAG	40000 fluorescence intensity (a.u.)
TCTACTGTGTGTGTGTGTGTGTGTGTTCACTACTGGATAGCGGAGTCACCTAGTGCAG	3160 fluorescence intensity (a.u.)
TGGCAAATCTCATCAGCAACAGGGACCTCTTGGTGTGACTCGGAGTCACCTAGTGCAG	4290 fluorescence intensity (a.u.)
TCTTTCGTCGCAATGCCACGCCATCATCGATCCCTTTCCTCGGAGTCACCTAGTGCAG	14800 fluorescence intensity (a.u.)
TCTCTCTTCACGGGAGGGCAGTGTGGTTTTGGTCGGATTCCGGAGTCACCTAGTGCAG	3530 fluorescence intensity (a.u.)
GCCGCCGCCGCCGGAGAAGATGATGGTGCCGCTGGATCCGCGGAGTCACCTAGTGCAG	43500 fluorescence intensity (a.u.)
ACATTATCATGTCACGTCGTCGCGTAATCATGGGTACCCACGGAGTCACCTAGTGCAG	4200 fluorescence intensity (a.u.)
AAATCCGCCCTCGCCTCGCCCCGATCGATCCCCTCGATTCCGGAGTCACCTAGTGCAG	3810 fluorescence intensity (a.u.)

Sequence	binding signal
CGACGGCCACAACCGGTTGTGGCGGCGTCTGCGTTGGCAGCGGAGTCACCTAGTGCAG	5430 fluorescence intensity (a.u.)
TACTTAGCTAGCTAATCGCGTTGCTCTTTCTCGTACTATACGGAGTCACCTAGTGCAG	20400 fluorescence intensity (a.u.)
CCACGTGTCAGCATTGCCACATCAGCTTCCTCTCTCTTTTCGGAGTCACCTAGTGCAG	24100 fluorescence intensity (a.u.)
TTATGTTTGAATTTAAGTTTTGAGTTTTGTTGCGTGCGCACGGAGTCACCTAGTGCAG	28800 fluorescence intensity (a.u.)
TTGAAATGTTTAAGTTGTTTTAAAATTATTCTATATATTTCGGAGTCACCTAGTGCAG	37800 fluorescence intensity (a.u.)
ACTAGTTTACAACCACACCAACATGTAGGCATGAACATGGCGGAGTCACCTAGTGCAG	22900 fluorescence intensity (a.u.)
ATACCGGTGCGTTACAACGAGGTGAATGTTATTTTAATTTCGGAGTCACCTAGTGCAG	25200 fluorescence intensity (a.u.)
TTTTATTTCATTATATGATCCCATCAAATATAAATTAGCACGGAGTCACCTAGTGCAG	48500 fluorescence intensity (a.u.)
GGAGAAAATTGCGGAGGGGATCCACAGTTCCAGCCGCGTGCGGAGTCACCTAGTGCAG	3190 fluorescence intensity (a.u.)
CGCACACATGAGCTCATGATGTGAACGTGATGATGGTGCGCGGAGTCACCTAGTGCAG	48500 fluorescence intensity (a.u.)
GTCTGGCTGCTGATGGTGATGATGCTGACTTGTGACGAGTCGGAGTCACCTAGTGCAG	3620 fluorescence intensity (a.u.)
AGTACTAGTTGGAATCATATGTGTCTATGGAGTATATTTTCGGAGTCACCTAGTGCAG	3160 fluorescence intensity (a.u.)
ATGGAGCCTGACGTGGCAGCATGTAGCTGGTCCACGTCACCGGAGTCACCTAGTGCAG	27400 fluorescence intensity (a.u.)
AAATTTAAGAATTTTCGGATGCACTTAAAGAAGGACAAGTCGGAGTCACCTAGTGCAG	11000 fluorescence intensity (a.u.)
CTGCCGGTGGACGGCGGCGGAGAGCTGACTAGCCGAGCCGCGGAGTCACCTAGTGCAG	3520 fluorescence intensity (a.u.)
CAACGGCTATGAGCTGTCACACACTCACAGTAGTACTCCGCGGAGTCACCTAGTGCAG	3850 fluorescence intensity (a.u.)
TACTGTAGCACCACATTGTCAATCATGGCGCAATTATGCTCGGAGTCACCTAGTGCAG	12900 fluorescence intensity (a.u.)
AATGTTTGGGTTCGAATTTAGTGGGTGGGTTTGGAGTTTGCGGAGTCACCTAGTGCAG	4670 fluorescence intensity (a.u.)
AAACGATAATATACCTTGTATAGTCATCCAACTCTTATTTCGGAGTCACCTAGTGCAG	3630 fluorescence intensity (a.u.)
TACGCCGTTACGTGGTATGGTGTTGTGCCATTTCAGTCGGCGGAGTCACCTAGTGCAG	3500 fluorescence intensity (a.u.)
TATGGAGTTTACTATTCTCCTGATTATTACAAAATTTATACGGAGTCACCTAGTGCAG	30000 fluorescence intensity (a.u.)
